GLP1R inv ag – inverse agonists of human GLP-1 receptor | P43220 | HEK293 GLP-1R CRE-luciferase, luminescence, 24 h; GLP-1R form is constitutively active | Potency, µM (titrated, usually from 38.3 µM), inactives show top-dose activity change, negative = inhibition, most hits filed as inhibitors | 410,000 compounds, 1.6% hits; further: on the % scale 0 is the no-effect control and ±100 the full control effect; nearly all actives have a fitted effect of over 55% in size
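Stable HEK293 clone (constitutively active GLP-1R + cAMP-response luciferase); 200 cells/uL plated, 12 h pre-culture, compound 24 hr, 37 deg C/5% CO2; detection reagent 12 min RT; luminescence.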
GLP1R ag – GLP-1 receptor (human) agonism | P43220 | HEK293 GLP-1R CRE-luciferase, luminescence, 4-6 h; cells express a hypersensitive GLP-1R form | Potency, µM (titrated, usually from 45.6 µM), inactives show top-dose activation, hits mostly activators | 380,000 compounds, 0.007% hits | AID 624172; further: % of control where 0% means no effect
GLP1R cytotox – cytotoxic in the GLP-1 receptor inverse agonist counter-screen; AID 624418; Potency, µM (top dose mostly 38.3 µM), without a hit: top-dose activity change, negative = inhibition, most hits filed as inhibitors; 410,000 compounds, 0.13% hits; HEK293 cAMP-luciferase reporter cells, luminescence, 24 h;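 further: loss of luciferase light is scored as toxicity; on the % scale 0 is the no-effect control and ±100 the full control effect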
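A 23 nL compound transfer followed 12 hours of cell culture at 37 deg C; exposure then lasted 24 hr. Luciferase assay detection reagent was dispensed and plates read for luminescence after a 12 min room-temperature wait.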
PTHR1 ag – activates the human parathyroid hormone receptor PTHR1; Q03431; HEK293 GP2 PTHR1 cells, GloSensor cAMP luminescence, 1 h; Potency, µM (series often up to 115 µM), without a hit: top-dose activation, usual class: activators; 410,000 compounds, 0.075% hits; further: nearly all actives have a fitted effect of over 55% in size
Target sequence (Q03431 whole entry, looked up): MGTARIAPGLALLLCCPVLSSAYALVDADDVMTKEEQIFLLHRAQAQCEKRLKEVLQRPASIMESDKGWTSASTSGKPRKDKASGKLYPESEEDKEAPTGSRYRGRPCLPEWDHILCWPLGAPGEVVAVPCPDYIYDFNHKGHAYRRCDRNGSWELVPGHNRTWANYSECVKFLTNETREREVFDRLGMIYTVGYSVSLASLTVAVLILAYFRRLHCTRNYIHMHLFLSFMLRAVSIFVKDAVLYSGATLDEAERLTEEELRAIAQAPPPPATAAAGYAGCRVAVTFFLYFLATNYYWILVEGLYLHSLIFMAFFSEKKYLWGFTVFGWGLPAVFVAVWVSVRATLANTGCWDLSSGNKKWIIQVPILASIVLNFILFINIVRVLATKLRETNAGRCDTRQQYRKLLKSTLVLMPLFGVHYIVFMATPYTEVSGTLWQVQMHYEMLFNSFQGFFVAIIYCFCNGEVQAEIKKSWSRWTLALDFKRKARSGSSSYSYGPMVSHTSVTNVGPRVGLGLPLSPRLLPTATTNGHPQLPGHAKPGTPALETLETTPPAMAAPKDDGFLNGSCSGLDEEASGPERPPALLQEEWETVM
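HEK-293-derived GP2 cells expressing PTHR1 and a GloSensor cAMP reporter, 3,000/well, plated overnight, given luciferin plus IBMX (each 0.5 mM as added) for 1 h at 37 °C, then compound for 1 h at 37 °C. Luminescence was read after 15 min at room temperature.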
* hit, by the source's call; [ ] = dose if it differs, or a comment. Most compounds without a hit are left out; they make up all but 1.7% or so of the library. The call rests on the fitted dose curve; in most records, active means well fitted curve in the direction sought with a large enough effect; inconclusive means small, poorly fitted or top-dose-only effect, or another doubt; inactive means no such curve, though single readings can be large; an effect the other way counts as inactive or inconclusive. Potency means the concentration at half of the fitted maximal effect.

Screening CCOc1ccc(NC(=O)c2cnn(-c3ccc(C)c(Cl)c3)c2C2CCNCC2)cc1 returned GLP1R inv ag 8.91µM*, GLP1R ag -2.4%, GLP1R cytotox inconclusive and PTHR1 ag -12.3%.
For Cc1ccnc2c1ccc1ccccc12 the results were GLP1R inv ag 9.6%, GLP1R ag -1.0%, GLP1R cytotox 4.7% and PTHR1 ag -17.3%.
Screening CCOC(=O)N1CCN(C(=O)c2ccccc2CCc2ccccc2)CC1 returned GLP1R inv ag 8.91µM*, GLP1R ag 12.7%, GLP1R cytotox -7.3% and PTHR1 ag -64.3%[57.5 µM].
CCOc1ccc(N=C(C)Nc2ccc(OCC)cc2)cc1 was read as GLP1R ag -4.3%.
Cn1c(-c2ccc(Cl)cc2)cnc1NCc1cc2c(cc1[N+](=O)[O-])OCO2 was read as GLP1R inv ag 3.98µM*, GLP1R ag -1.8%, GLP1R cytotox inconclusive and PTHR1 ag -20.9%.
COc1ccc(N2C(=O)C(CC(=O)Nc3ccc(F)cc3)N(CCC3=CCCCC3)C2=O)cc1 (configuration not stated) was read as GLP1R inv ag -1.0%, GLP1R cytotox -8.4% and PTHR1 ag -24.9%.
COC(=O)c1sccc1S(=O)(=O)N(CC(=O)Nc1cccc(C)c1C)c1ccc(C)c(C)c1 was read as GLP1R inv ag 11.2µM*, GLP1R cytotox -16.6% and PTHR1 ag inactive.
Screening COc1ccccc1N1CCN(Cc2cc(=O)c(OCC(=O)NC3CCCC3)co2)CC1 returned GLP1R inv ag 14.8%, GLP1R ag 10.1%, GLP1R cytotox 12.8% and PTHR1 ag -13.2%.
Cc1c(O)ccc(/C=N/Nc2nc(-c3cccnc3)nc3ccccc23)c1O was read as GLP1R inv ag 10µM*, GLP1R ag 11.9%, GLP1R cytotox inconclusive and PTHR1 ag inactive.
For CC(NC(=O)c1ccco1)C12CC3CC(CC(C3)C1)C2 (configuration not stated) the results were GLP1R inv ag 10µM*, GLP1R ag -2.2%, GLP1R cytotox 1.0% and PTHR1 ag -49.4%.
Screening CCn1c(-c2csc(-c3ccccc3)n2)n[nH]c1=S returned GLP1R inv ag inconclusive, GLP1R ag -0.2%, GLP1R cytotox inconclusive and PTHR1 ag 15.7%[57.5 µM].
`Cc1ccc(NC(=O)C2CCCN(c3ncnc4c3nc3n4CCCCC3)C2)cc1F` (configuration not stated) gave GLP1R inv ag 3.55µM*, GLP1R cytotox 3.4% and PTHR1 ag -44.2%.
`CCOC(=O)[C@H]1[C@H]2COc3ccc(Br)cc3[C@@H]2N2C(=O)c3cc(Br)ccc3NC(=O)[C@@]12C` gave GLP1R inv ag 2.82µM*, GLP1R ag -2.3%, GLP1R cytotox -49.3% and PTHR1 ag -13.5%.
For CC1=C(C(=O)N(C(C)C)C(C)C)CC(CC(=O)NCCCCc2ccccc2)C(=O)N1Cc1ccc(F)cc1 (configuration not stated) the results were GLP1R inv ag inconclusive, GLP1R ag 1.0%, GLP1R cytotox -9.0% and PTHR1 ag -20.4%.
Screening C=CCn1c(-c2csc(-c3ccc(Cl)cc3)n2)n[nH]c1=S returned GLP1R inv ag inconclusive, GLP1R ag -24.9%, GLP1R cytotox 3.55µM* and PTHR1 ag 13.6%[57.5 µM].
CCCOc1ccc(NC(=O)CC2C(=O)N(C)C(=S)N2Cc2cccs2)cc1 (configuration not stated) was read as GLP1R inv ag 7.94µM*, GLP1R ag -6.9%, GLP1R cytotox -19.5% and PTHR1 ag -8.6%[57.5 µM].
`O=C(Nc1ccc(Nc2ccccc2)cc1)c1ccc(Cl)cc1Cl` gave GLP1R inv ag 8.91µM*, GLP1R ag 12.4%, GLP1R cytotox -24.7% and PTHR1 ag -10.7%.
For CC(NC(=O)C1CCN(C(=O)N2CCOc3ccc(Cl)cc32)CC1)c1ccccc1 (configuration not stated) the results were GLP1R inv ag -16.7%, GLP1R cytotox 0.2% and PTHR1 ag inactive.
Screening O=C(CSc1nnc(-c2ccc(O)cc2)o1)c1ccc(Br)cc1 returned GLP1R inv ag 8.91µM*, GLP1R cytotox -7.0% and PTHR1 ag inactive.
Screening c1ccc(CO/N=C(\c2ccc(C3CC3)nc2)C2CC2)cc1 returned GLP1R inv ag 7.94µM*, GLP1R ag -1.8%, GLP1R cytotox 1.6% and PTHR1 ag -24.5%.
`O=C(C1CCC(Cn2c(=O)[nH]c3ccccc3c2=O)CC1)N1CCN(c2ccccc2)CC1` (configuration not stated) gave GLP1R inv ag -28.9%, GLP1R ag 3.1%, GLP1R cytotox 2.0% and PTHR1 ag inactive.
For Cc1noc(C)c1COC(=O)CCOc1ccccc1 the results were GLP1R inv ag 3.9%, GLP1R ag 1.8%, GLP1R cytotox 6.8% and PTHR1 ag inactive.
Screening Cc1cc(-c2ccc(S(=O)(=O)Nc3cccc(Cl)c3C)cc2)on1 returned GLP1R inv ag inconclusive, GLP1R cytotox -19.0% and PTHR1 ag -91.6%.
`CCOC(=O)CC(NC(=O)N1CCC(CN2CCC(C)CC2)CC1)c1ccccc1` (configuration not stated) gave GLP1R inv ag 4.6%, GLP1R cytotox 0.3% and PTHR1 ag -8.9%.
For CN(C)c1ccc(C=C2SC(=S)N(Cc3ccco3)C2=O)cc1 the results were GLP1R inv ag -1.1%, GLP1R ag 2.8%, GLP1R cytotox -14.6% and PTHR1 ag -4.5%.
COc1cccc(/C=C2\SC(=S)N(CCCC(=O)N3CCCC3)C2=O)c1 was read as GLP1R inv ag 5.01µM*, GLP1R ag -4.6%, GLP1R cytotox inconclusive and PTHR1 ag -27.3%.
CCC1CCCCN1S(=O)(=O)c1ccc(C(=O)Nc2sc3c(c2C(=O)NC)CCC3)cc1 (configuration not stated) was read as GLP1R inv ag -17.7%, GLP1R ag 5.4%, GLP1R cytotox 1.9% and PTHR1 ag inactive.
Screening CCN(CC)CCSc1nnc2c3cc(C)ccc3n(Cc3ccccc3)c2n1 returned GLP1R inv ag 12.6µM*, GLP1R ag 24.2%, GLP1R cytotox inconclusive and PTHR1 ag -4.0%.
Screening CCC(O)c1cnc(OCc2ccccc2)nc1OCc1ccccc1 (configuration not stated) returned GLP1R inv ag 10µM*, GLP1R ag 11.3%, GLP1R cytotox 8.0% and PTHR1 ag -16.0%.
Screening Cc1nn(Cc2cccc(C(=O)NC3CCCCC3)c2)c(C)c1Cl returned GLP1R inv ag 10µM*, GLP1R ag 2.5%, GLP1R cytotox 14.4% and PTHR1 ag -40.1%[57.5 µM].
`N#CC(c1cccc([N+](=O)[O-])c1)C(CC(=O)c1ccccc1)c1ccccc1` (configuration not stated) gave GLP1R inv ag inconclusive, GLP1R ag -1.0%, GLP1R cytotox 11.5% and PTHR1 ag -15.4%.
Screening O=C1CCC[C@@H]2C[C@@]3(C[C@@H]4CCN1[C@H]24)Nc1cc(Cl)c(Cl)cc1NC3=NCc1ccccc1 returned GLP1R inv ag 10µM*, GLP1R ag 0.9%, GLP1R cytotox -27.8% and PTHR1 ag inactive.
`O=C(c1ccco1)N1CCN(C(=O)C2CCCc3c2[nH]c2ccc(Cl)cc32)CC1` (configuration not stated) gave GLP1R inv ag 5.01µM*, GLP1R ag -0.2%, GLP1R cytotox -3.1% and PTHR1 ag -4.5%[57.5 µM].
